# Measured values reported in PubChem BioAssay (NCI).
# About 83,000 compounds went through this panel and 20% of them were active in at least one assay; those are over-represented in the sample as a whole.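 For each line, cells grew in 96-well plates with the test compound present at a single concentration for 48 hours.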 Unmarked numbers belong to inactive results. The source made the active and inactive calls. The calls were made as follows: active = growth percent below 10; inactive = the rest.
# Assays:
# Experiment in all cases: NCI-60 one-dose screen, 48 h (100 = growth as untreated, 0 = no growth, -100 = all killed)
# Settings in all cases: 10 µM unless noted
# HCT-15 colon = system: HCT-15 colon
# HT29 colon = system: HT29 colon
# SNB-75 CNS = system: SNB-75 CNS
# SNB-19 CNS = system: SNB-19 CNS
# U251 CNS = system: U251 CNS
# PC-3 prostate = system: PC-3 prostate
# SK-MEL-5 melanoma = system: SK-MEL-5 melanoma
# UACC-62 melanoma = system: UACC-62 melanoma
# LOX IMVI melanoma = system: LOX IMVI melanoma
# SK-MEL-28 melanoma = system: SK-MEL-28 melanoma
# SK-MEL-2 melanoma = system: SK-MEL-2 melanoma
# EKVX NSCLC = system: EKVX NSCLC
# SN12C renal = system: SN12C renal
# UO-31 renal = system: UO-31 renal
# TK-10 renal = system: TK-10 renal
# ACHN renal = system: ACHN renal
# CAKI-1 renal = system: CAKI-1 renal
# CCRF-CEM leukemia = system: CCRF-CEM leukemia
# MOLT-4 leukemia = system: MOLT-4 leukemia
Compound,growth (HCT-15 colon),growth (HT29 colon),growth (SNB-75 CNS),growth (SNB-19 CNS),growth (U251 CNS),growth (PC-3 prostate),growth (SK-MEL-5 melanoma),growth (UACC-62 melanoma),growth (LOX IMVI melanoma),growth (SK-MEL-28 melanoma),growth (SK-MEL-2 melanoma),growth (EKVX NSCLC),growth (SN12C renal),growth (UO-31 renal),growth (TK-10 renal),growth (ACHN renal),growth (CAKI-1 renal),growth (CCRF-CEM leukemia),growth (MOLT-4 leukemia)
CCCCCOc1ccc(/C=N/Nc2cc(C)nc3ccc(Cl)cc23)cc1,-93.8% (active),-18.9% (active),41%,16.9%,-75% (active),9.76% (active),74.2%,83.6%,-96.9% (active),-85.8% (active),93.1%,66.7%,-88.1% (active),-99.6% (active),-22.5% (active),-73.5% (active),28.7%,1.69% (active),-38.9% (active)
C[C@H]1[C@H](C)CC[C@]2(C(=O)NCC#CCN3CCN(C)CC3)CC[C@]3(C)C(=CC[C@@H]4[C@@]5(C)Cc6c([nH]c7ccccc67)C(C)(C)[C@@H]5CC[C@]43C)[C@H]12,47%,19.3%,90.1%,83.2%,64.3%,69.8%,88.5%,101%,70.9%,82.3%,105%,86.5%,81.2%,67.6%,88.8%,96.3%,91.9%,66.7%,44.6%
CC(=O)c1ccc(NS(=O)(=O)c2cccc(C(=O)Nc3ccc(Br)cc3)c2)cc1,68.2% [25 µM],87.4% [25 µM],78.3% [25 µM],60.4% [25 µM],70.8% [25 µM],60.4% [25 µM],-19.8% [25 µM] (active),26.5% [25 µM],62.7% [25 µM],77.9% [25 µM],41% [25 µM],34.2% [25 µM],64.7% [25 µM],53.8% [25 µM],91.3% [25 µM],73.3% [25 µM],52.8% [25 µM],61.6% [25 µM],53.7% [25 µM]
COC(=O)CNC(=O)[C@]12CCC(C)(C)C[C@H]1C1=CC[C@@H]3[C@@]4(C)Cc5c([nH]c6ccccc56)C(C)(C)[C@@H]4CC[C@@]3(C)[C@]1(C)CC2,87.7%,81%,87.6%,92.2%,82.3%,74.4%,98.1%,81.7%,94%,96.7%,77.3%,88.6%,89.8%,65.3%,90.3%,49.1%,71.2%,87.3%,63.6%
O=C(Nc1ccc(NC(=O)c2cc(=O)[nH]c3ccccc23)cc1)Nc1cccc(Cl)c1,103%,88.4%,74.4%,95.2%,89.4%,76.5%,92.9%,84.6%,87.7%,109%,101%,85.2%,88.8%,65.3%,90.2%,97.6%,78.1%,77.1%,79.7%
O=C(/C=C/c1ccc(Cl)cc1)c1ccc(NC(=O)N2CCN(c3cc4c(cc3F)c(=O)c(C(=O)O)cn4C3CC3)CC2)cc1,96.4%,89.3%,92.1%,87.6%,92.4%,97.7%,93.6%,76.1%,6.5% (active),99.2%,98.2%,98.4%,86.4%,80.2%,107%,101%,82.7%,72.2%,92.1%
CCCOC(=O)N[C@H]1CCc2c(Cl)c(OC)c(OC)c(OC)c2-c2ccc(SC)c(=O)cc21,12.9%,14.7%,31.2%,31%,23.2%,24%,-10.3% (active),30.9%,10.7%,68.8%,48.2%,48.1%,20.5%,23.1%,49.3%,30.7%,13.8%,7.4% (active),8.02% (active)
COc1cccc(-c2ccc3c(c2)NC(=O)/C3=C\c2ccc[nH]2)c1,20.7%,23.6%,44%,81.6%,83.5%,70.1%,11%,44.3%,50.5%,70.7%,52.7%,26.1%,69.2%,52.7%,27.1%,40.2%,28.3%,19%,34.4%
O=C(O)c1ccc(-c2nn(-c3ccc(C(F)(F)F)cc3)cc2CNc2ccc(Oc3ccccc3)cc2)cc1,43.2%,67%,80.6%,82.7%,67%,90.6%,78.9%,77.5%,82.5%,89.1%,90%,66.9%,78.2%,60.1%,98.3%,65.9%,91.8%,76.7%,67.6%
COc1cc(/C=C/c2cc(O)c(C(C)=O)c(O)c2)cc2c1O[C@]1(C)CC[C@@H](O)C(C)(C)[C@H]1C2,42.8%,34.9%,7.67% (active),56.4%,36.1%,45.2%,65.2%,38.7%,35.1%,51.4%,31.4%,90.7%,82.5%,29.7%,94.7%,65%,45%,37.6%,20.2%
CCCCOc1ccc(/C(C)=N/Nc2cc(C)nc3ccc(Br)cc23)cc1,7.75% (active),45.1%,103%,91.9%,31.9%,80.3%,96.7%,98.5%,33.9%,106%,108%,88.2%,82.5%,67.7%,112%,103%,82.9%,64.6%,83.5%
c1ccc2cc(Cn3c(-c4cccc5ccccc45)[n+](Cc4ccc5ccccc5c4)c4c5ccccc5c5ccccc5c43)ccc2c1,-60.4% (active),-49.5% (active),-66.3% (active),-82.7% (active),-91.1% (active),-46.7% (active),-98.1% (active),-74.5% (active),-84.3% (active),-61.5% (active),-72.5% (active),-77.2% (active),-82% (active),-89.2% (active),-79.8% (active),-92.6% (active),-96.7% (active),-17.4% (active),-55.3% (active)
COC(=O)C(OC(C)=O)C(OC(C)=O)c1ccc(OC)c(OC)c1 (stereo not given),97.8%,97.2%,96.4%,103%,97.5%,81.5%,97.7%,100%,90%,102%,96.5%,107%,101%,106%,115%,104%,101%,94.9%,85.5%
C/C(=N\NC(=O)CSc1nc2ccccc2c(=O)n1Cc1ccc(S(N)(=O)=O)cc1)c1ccc(F)cc1,96.9%,94.7%,98.5%,102%,103%,102%,105%,102%,97.6%,117%,111%,90.9%,101%,84.5%,102%,105%,95%,106%,107%
CC(=O)Nc1ccc(-c2ccc3c(c2)NC(=O)/C3=C\c2ccc[nH]2)cc1,92.6%,90.6%,111%,104%,86.6%,97.8%,100%,105%,84.2%,116%,96%,49.5%,94.6%,38.8%,70.2%,69.5%,78.1%,94.8%,87.3%
